PubChem BioAssay AID1159580 (chemical genetic matrix, 2015)
Hit rate of the full screen: of about 5,500 compounds, about 2,000 (36%) were called active. About 18% were inconclusive and are not listed. No stated cut-off is given here; in the data, active means normalized growth mostly below about 0.91 (no sharp cut-off); inconclusive means no clear call, values can overlap the other calls; inactive means mostly above about 0.92. This is one part of the list.

Test: chemical genetic growth profiling, strain panel (AID 1159580);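 further: tested at 20 µM; growth read once vehicle control cultures reached saturation at 30 °C; 1 = growth at the plate median or of vehicle wells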
Settings: growth OD

Measured: normalized growth

COc1cc(CNC(=O)CCCC/C=C/C(C)C)ccc1O
inactive: S. cerevisiae deletion strains, locus YJR043C, strain POL32, stronger effect = lower value 1 | S. cerevisiae deletion strains, locus YJR066W, strain TOR1, stronger effect = lower value 0.95 | S. cerevisiae deletion strains, locus YKL009W, strain mrt4, stronger effect = lower value 0.926 | S. cerevisiae deletion strains, locus YKL068W, stronger effect = lower value 1.01 | S. cerevisiae deletion strains, locus YKL085W, strain MDH1 (second series), stronger effect = lower value 1 | S. cerevisiae deletion strains, locus YKL085W, strain MDH1, stronger effect = lower value 1 | S. cerevisiae deletion strains, locus YKL160W, strain elf1, stronger effect = lower value 0.97 | S. cerevisiae deletion strains, locus YKL190W, strain CNB1, stronger effect = lower value 0.998 | S. cerevisiae deletion strains, locus YKR001C, strain vps1, stronger effect = lower value 0.997 | S. cerevisiae deletion strains, locus YKR026C, strain gcn3, stronger effect = lower value 0.97 | S. cerevisiae deletion strains, locus YKR091W, strain srl3, stronger effect = lower value 0.981 | S. cerevisiae deletion strains, locus YLL001W, strain dnm1, stronger effect = lower value 0.955 | S. cerevisiae deletion strains, locus YLL026W, stronger effect = lower value 0.987 | S. cerevisiae deletion strains, locus YLL041C, strain sdh2, stronger effect = lower value 0.987 | S. cerevisiae deletion strains, locus YLR027C, strain aat2, stronger effect = lower value 0.975 | S. cerevisiae deletion strains, locus YLR039C, strain RIC1, stronger effect = lower value 1.07 | S. cerevisiae deletion strains, locus YLR058C, strain SHM2, stronger effect = lower value 1.02 | S. cerevisiae deletion strains, locus YLR102C, strain apc9, stronger effect = lower value 0.986 | S. cerevisiae deletion strains, locus YLR113W, strain HOG1, stronger effect = lower value 1.02 | S. cerevisiae deletion strains, locus YLR221C, strain rsa3, stronger effect = lower value 0.978 | S. cerevisiae deletion strains, locus YLR258W, strain gsy2, stronger effect = lower value 0.986 | S. cerevisiae deletion strains, locus YLR262C, strain YPT6 (second series), stronger effect = lower value 0.966 | S. cerevisiae deletion strains, locus YLR262C, strain YPT6, stronger effect = lower value 1.11 | S. cerevisiae deletion strains, locus YLR268W, strain sec22, stronger effect = lower value 0.967 | S. cerevisiae deletion strains, locus YLR320W, strain mms22, stronger effect = lower value 0.995 | S. cerevisiae deletion strains, locus YLR330W, strain CHS5, stronger effect = lower value 1.02 | S. cerevisiae deletion strains, locus YLR342W, strain FKS1 (second series), stronger effect = lower value 1.02 | S. cerevisiae deletion strains, locus YLR342W, strain FKS1, stronger effect = lower value 0.978 | S. cerevisiae deletion strains, locus YLR357W, strain rsc2, stronger effect = lower value 1.03 | S. cerevisiae deletion strains, locus YLR370C, strain arc18, stronger effect = lower value 0.977 | S. cerevisiae deletion strains, locus YLR371W, strain rom2, stronger effect = lower value 1.01 | S. cerevisiae deletion strains, locus YLR384C, strain iki3, stronger effect = lower value 0.975 | S. cerevisiae deletion strains, locus YLR418C, strain cdc73, stronger effect = lower value 1 | S. cerevisiae deletion strains, locus YML016C, strain PPZ1, stronger effect = lower value 0.998 | S. cerevisiae deletion strains, locus YML032C, strain rad52, stronger effect = lower value 0.988 | S. cerevisiae deletion strains, locus YML120C, strain ndi1, stronger effect = lower value 0.984 | S. cerevisiae deletion strains, locus YML124C, strain tub3, stronger effect = lower value 0.986 | S. cerevisiae deletion strains, locus YMR058W, strain fet3, stronger effect = lower value 1 | S. cerevisiae deletion strains, locus YMR078C, strain ctf18, stronger effect = lower value 1 | S. cerevisiae deletion strains, locus YMR125W, strain sto1, stronger effect = lower value 1 | S. cerevisiae deletion strains, locus YMR129W, stronger effect = lower value 0.974 | S. cerevisiae deletion strains, locus YMR205C, strain PFK2, stronger effect = lower value 0.975 | S. cerevisiae deletion strains, locus YMR223W, strain ubp8, stronger effect = lower value 1 | S. cerevisiae deletion strains, locus YMR231W, strain pep5, stronger effect = lower value 1 | S. cerevisiae deletion strains, locus YMR307W, strain GAS1, stronger effect = lower value 1.04 | S. cerevisiae deletion strains, locus YNL067W, strain RPL9B, stronger effect = lower value 1 | S. cerevisiae deletion strains, locus YNL071W, strain lat1, stronger effect = lower value 0.979 | S. cerevisiae deletion strains, locus YNL183C, strain NPR1, stronger effect = lower value 0.96 | S. cerevisiae deletion strains, locus YNL209W, strain ssb2, stronger effect = lower value 1 | S. cerevisiae deletion strains, locus YNL233W, strain BNI4, stronger effect = lower value 0.995 | S. cerevisiae deletion strains, locus YNL248C, strain rpa49, stronger effect = lower value 0.926 | S. cerevisiae deletion strains, locus YNL250W, strain rad50, stronger effect = lower value 1.01 | S. cerevisiae deletion strains, locus YNL271C, strain bni1, stronger effect = lower value 0.984 | S. cerevisiae deletion strains, locus YNL298W, strain CLA4, stronger effect = lower value 0.992 | S. cerevisiae deletion strains, locus YNL307C, strain MCK1, stronger effect = lower value 0.988 | S. cerevisiae deletion strains, locus YNL322C, strain KRE1 (second series), stronger effect = lower value 0.98 | S. cerevisiae deletion strains, locus YNL322C, strain KRE1, stronger effect = lower value 1.01 | S. cerevisiae deletion strains, locus YNR049C, strain mso1, stronger effect = lower value 0.985 | S. cerevisiae deletion strains, locus YNR052C, strain pop2, stronger effect = lower value 0.985 | S. cerevisiae deletion strains, locus YOL012C, strain htz1 1.39 | S. cerevisiae deletion strains, locus YOL147C, strain pex11, stronger effect = lower value 0.973 | S. cerevisiae deletion strains, locus YOR001W, strain rrp6, stronger effect = lower value 0.956 | S. cerevisiae deletion strains, locus YOR061W, strain CKA2, stronger effect = lower value 1.02 | S. cerevisiae deletion strains, locus YOR069W, strain VPS5, stronger effect = lower value 1.01 | S. cerevisiae deletion strains, locus YOR070C, strain gyp1, stronger effect = lower value 0.99 | S. cerevisiae deletion strains, locus YOR080W, strain dia2, stronger effect = lower value 0.979 | S. cerevisiae deletion strains, locus YOR083W, strain WHI5, stronger effect = lower value 0.962 | S. cerevisiae deletion strains, locus YOR106W, strain vam3, stronger effect = lower value 0.967 | S. cerevisiae deletion strains, locus YOR136W, strain idh2, stronger effect = lower value 0.988 | S. cerevisiae deletion strains, locus YOR144C, strain elg1, stronger effect = lower value 0.996 | S. cerevisiae deletion strains, locus YOR184W, strain ser1, stronger effect = lower value 0.995 | S. cerevisiae deletion strains, locus YOR231W, strain MKK1, stronger effect = lower value 1.02 | S. cerevisiae deletion strains, locus YOR265W, strain rbl2, stronger effect = lower value 0.982 | S. cerevisiae deletion strains, locus YOR270C, strain vph1, stronger effect = lower value 1 | S. cerevisiae deletion strains, locus YOR290C, strain snf2, stronger effect = lower value 1 | S. cerevisiae deletion strains, locus YOR316C, strain cot1, stronger effect = lower value 0.987 | S. cerevisiae deletion strains, locus YPL051W, strain arl3, stronger effect = lower value 0.97 | S. cerevisiae deletion strains, locus YPL078C, strain atp4, stronger effect = lower value 0.974 | S. cerevisiae deletion strains, locus YPL106C, strain sse1, stronger effect = lower value 0.995 | S. cerevisiae deletion strains, locus YPL240C, strain hsp82, stronger effect = lower value 0.991 | S. cerevisiae deletion strains, locus YPL256C, strain CLN2, stronger effect = lower value 0.986 | S. cerevisiae deletion strains, locus YPR119W, strain clb2, stronger effect = lower value 0.994 | S. cerevisiae deletion strains, locus YPR141C, strain kar3, stronger effect = lower value 0.996 | S. cerevisiae deletion strains, locus YPR163C, strain tif3, stronger effect = lower value 0.981 | S. cerevisiae deletion strains, locus YPR167C, strain met16, stronger effect = lower value 1.01 | S. cerevisiae deletion strains, strain wtn01, stronger effect = lower value 0.963 | S. cerevisiae strains, strain wild type, stronger effect = lower value 1
